# hNpr1 antagonist: Natriuretic polypeptide receptor (hNpr1) antagonism - Primary qHTS; Atrial natriuretic peptide receptor 1 (Homo sapiens), P16066; HEK293 hNpr1 GloSensor cGMP, ANP-stimulated luminescence; Potency, µM (top dose mostly 46.3 µM), actives largely listed as inhibitors; 76,000 tested, 1.6% active; calls by dose curve; further: nearly all actives have a fitted effect of over 60% in size
#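 Compound pre-incubated 30 min at room temperature on GloSensor-loaded HEK293 cells stably carrying hNpr1 and the pGS-40F cGMP biosensor. Stimulation uses hNppA at 0.1 nM final; luminescence is taken at baseline and 20 min post-agonist.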
# Luciferase inh: Firefly luciferase inhibition profiling of diverse chemical library using quantitative high-throughput screening | Potency, µM (titrated, usually from 115 µM), usual class: inhibitors | 76,000 tested, 2.5% active | purified P. pyralis luciferase, luminescence, biochemical | Luciferin 4-monooxygenase (Photinus pyralis), P08659; further: nearly all actives have a fitted effect of over 65% in size
#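 Luminescence read by CCD imaging after purified firefly luciferase (10nM final) was added to substrate buffer holding 10uM D-luciferin and 10uM ATP, pH 7.5, pre-dosed with compound.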
# HEK cytotox: Cytotoxic Profiling in HEK 293 Cell Line of Diverse Libraries Using Quantitative High-Throughput Screening. HEK 293 viability, ATP luminescence (CellTiter-Glo), 48-72 h. Potency, µM (series often up to 115 µM), usual class: inhibitors. 94,000 tested, 6.6% active; further: nearly all actives have a fitted effect of over 60% in size
#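 HEK 293 seeded at 250 cells/well receive compound via pintool. After 48 or 72 hr at 37 degree Celsius, 5% CO2 and 95% humidity, CellTiter-Glo is dispensed and luminescence read following 10 min at room temperature.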
# 3T3 cytotox: Cytotoxic Profiling in NIH 3T3 Cell Line of Diverse Libraries Using Quantitative High-Throughput Screening. NIH 3T3 viability, CellTiter-Glo ATP luminescence, 48-72 h. Potency, µM (top dose mostly 96.7 µM), most hits filed as inhibitors. 94,000 tested, 4.3% active. AID 1345082, 2018; further: nearly all actives have a fitted effect of over 55% in size
#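 Luminescent ATP readout (CellTiter-Glo, 10 min RT) after 48 or 72 hr compound exposure of NIH 3T3 cells seeded at 400 cells/well in 1536-well format; quantitative HTS.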
# GPT2 inhibitor: Primary qHTS assay for inhibitors of Glutamate pyruvate transaminase 2 (GPT2) | Alanine aminotransferase 2 (Homo sapiens), Q8TD30 | Recombinant GPT2, coupled pyruvate oxidase/HRP Amplex Red fluorescence | Potency, µM (highest dose often 57.7 µM), actives largely listed as inhibitors | 100,000 tested, 0.25% active | AID 1671188, 2021; further: nearly all actives have a fitted effect of over 60% in size
#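 Fluorescence read-out: pyruvate from GPT2 turnover coupled to pyruvate oxidase, HRP and Amplex Red (0.2mM ThPP, 0.2U/mL PO and HRP, 50uM Amplex final). Substrates 250uM a-KG, 2mM L-alanine; enzyme 10ng/uL; 30 min RT.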
# A number is an active result; . = inactive; ? = inconclusive; / = no result shown; [ ] = remark or other dose. Hits are enriched below; roughly 10% of the tested compounds scored in any of these assays. Unless noted, the call rests on the fitted dose curve; in most records, active means well fitted curve in the direction sought with a large enough effect; inconclusive means small, poorly fitted or top-dose-only effect, or another doubt; inactive means no such curve, though single readings can be large; an effect the other way counts as inactive or inconclusive.
SMILES,hNpr1 antagonist,Luciferase inh,HEK cytotox,3T3 cytotox,GPT2 inhibitor
COc1ccc(Nc2cc3c(cn2)CN(CCc2ccccc2)CCN3)cn1,.,.,63.1µM,50.1µM,.
COc1ccc(C(=O)N2CCOCC3(CN(Cc4cccc(Cl)c4)C3)C2)cc1OC,.,.,45µM,?,.
O=C1[C@@H]2C[C@@H](CN2C2COC2)Oc2ccccc2N1Cc1ccc(OC(F)(F)F)cc1,.,.,100µM,?,?
Cn1ccc2c(C(=O)NCCc3cnc[nH]3)nc(-c3cccnc3)cc21,.,.,.,45µM,.
COc1ncccc1-c1cnc2[nH]cc(CC(=O)Nc3ccccc3C)c2c1,.,.,?,?,?
COc1cccc(-c2cc(C3CCN(C(=O)Nc4ccccc4C(F)(F)F)CC3)[nH]n2)c1,.,.,22µM,32µM,.
Cc1cc(NC(=O)c2ccc3c(c2)N(C)C2CCCCN2C3=O)ccc1Cl (stereo not drawn),.,25µM,?,.,.
COC(=O)c1ccc2nc(C[C@@H]3C[C@@H](C(C)C)[C@H](CNCc4ccc(OC)cc4O)C=C3C)[nH]c2c1,.,.,20µM,25.1µM,.
COc1cccc(CN2CC(Oc3ccccc3C(=O)N3CCOCC3)C2)c1,/,/,.,.,.
COCCc1noc(-c2nc(-c3ccccc3F)no2)n1,.,28µM,.,.,.
Cc1cc(Cl)ccc1-n1nc(C)c([C@@H]2C=C[C@@H](NC(=O)CCC(=O)O)C2)c1C,.,40µM,.,.,.
O=C(Cn1cnnn1)NCc1ccc(-c2cnc3c(Oc4ccccc4)nccn23)cc1,.,.,?,.,.
COc1ccccc1C(=O)Nc1cc(C2CC2)nn1-c1ccccc1,/,/,?,22.4µM,.
Fc1ccc(-c2ccc3ncc(Nc4ccc5c(c4)OCCO5)n3n2)cc1,.,?,?,?,.
CCOc1ccc(-c2cc3c(=O)n(CCNC(=O)c4ccccc4OC)ccn3n2)cc1,.,16µM,?,.,.
COC(=O)c1cn([C@H]2CO[C@H]3[C@@H]2OC[C@@H]3NC(=O)C2CC2)nn1,.,.,.,.,?
CCOCCCNC(=O)C1CCN(Cc2ccccc2-c2ccccc2F)CC1,/,/,?,.,/
CNC(=O)c1cc2cc(-c3c(C)noc3C)nc(-c3ccccc3C)c2o1,.,.,?,11µM,.
NCc1cccc(-c2cc(C(F)(F)F)ccc2Cl)c1,/,/,71µM,?,.
O=C(NCC1Cn2cccc2CN1Cc1cccnc1)c1cccc(F)c1 (stereo not drawn),/,/,.,.,.
O=C(Nc1cnc(-c2cccnc2)nc1)C1CCCC1,.,32µM,.,.,.
COCC1CN(C2CCC2)CC12CCN(C(=O)c1ccc(OC)nc1)CC2 (stereo not drawn),.,.,?,?,.
COc1ccccc1C(=O)Nc1cc(-c2ccncc2)nn1C,/,/,?,?,.
COc1ccc(CC(=O)N2CCN(c3ccnc4ccnn34)CC2)cc1,/,/,?,?,.
O=[S+]1([O-])[C@@H](c2ccccc2)[C@H](COCc2ccccc2)CN1c1ccccc1,/,/,.,?,/
SMILES,hNpr1 antagonist,Luciferase inh,HEK cytotox,3T3 cytotox,GPT2 inhibitor
CNC(=O)C1CCCN1C(=O)c1cccc(-c2ccccn2)c1 (stereo not drawn),/,/,.,.,.
Cc1ccc(NC(=O)c2ccc(CN3C(=O)NC4(CCOCC4)C3=O)cc2)cc1,.,16µM,?,.,.
CC(=O)NC1CCCN(c2ccc3nnc(C4CC4)n3n2)C1 (stereo not drawn),/,/,.,.,/
CCc1[nH]c2ccc(CNC(=O)c3scc4c3OCCO4)cc2c1C,.,?,?,.,.
O=C(O)c1ccc([S+](=O)([O-])N2CC(COc3ccccc3)C3(CN(c4ccccc4)C3)C2)cc1 (stereo not drawn),.,.,.,31.6µM,?
O=C(NCc1cccc(C(F)(F)F)c1)C1CCCN1Cc1ccc(-c2cncnc2)cc1 (stereo not drawn),/,/,50µM,?,.
CC(C)c1ccc(CC(=O)N2CCCc3ncc(C(=O)NCCOc4ccccc4)cc32)cc1,?,?,39.8µM,?,.
CC(C)c1noc(C2Cc3ccccc3N2C(=O)CCn2cnnn2)n1 (stereo not drawn),.,.,.,.,.
Cc1cc2cc(-c3c(C)noc3C)nc(Nc3ccccc3)c2o1,.,.,?,32µM,.
COC(=O)[C@@H]1Cc2c([nH]c3ccccc23)[C@H]2C[C@@H](NCc3cccnc3)C[C@@H](c3ccc(F)cc3)N21,.,.,22µM,20µM,.
CCc1cccc2c(C(CC(=O)N3CCC(C)CC3)c3cccc(C)c3)c[nH]c12 (stereo not drawn),.,.,35µM,?,.
O=C1CC2(CCN(C(=O)C3CCN(C(=O)Cc4cccc(Cl)c4)CC3)CC2)Oc2ccccc2N1,/,/,40µM,?,.
O=C(Nc1cnc(-c2ccc(Cl)cc2)nc1)c1ccc(F)c(F)c1,.,?,.,.,.
O=C(NCCCc1ccccc1)C1CCCN(c2nccc(Nc3ccccc3F)n2)C1 (stereo not drawn),/,/,?,32µM,.
CC(C)(C)CN[C@H]1C[C@@H](Cc2cc(COc3ccccc3)on2)C1(C)C,.,.,22µM,28µM,.
O=C(c1nccc2ccccc12)N1CCC2(CC1)CC(Cc1nc(C3CC3)no1)CCO2 (stereo not drawn),.,.,?,?,.
COCC(=O)NCCNC(=O)c1cccc(-c2cc(F)ccc2OC)c1,/,/,.,.,.
COc1ccccc1Cn1c(=O)c(C(=O)N2CCN(C(C)=O)CC2)nc2cccnc21,/,/,.,.,.
O=C(NC[C@H]1Cn2c(-c3ccccc3)cnc2CO1)C1CCCC1,.,.,.,.,.
O=c1cc(-c2ccccn2)oc2c(-c3cn[nH]c3)nccc12,.,.,?,11µM,.
CCn1ccc(C(=O)N2CCC(n3c(C)cnc3C3CCC3)C2)n1 (stereo not drawn),/,/,.,.,.
O=C(c1ccc(Cl)cc1)N1CC2(CCCN(Cc3ccc(Cl)cc3)C2)Cc2ccccc21 (stereo not drawn),/,/,?,32µM,.

# High-throughput results deposited in PubChem BioAssay by National Center for Advancing Translational Sciences (NCATS).
